Mdm2 MdmX PPI: inhibitors of human Mdm2/MdmX interaction; O15151+Q00987; SaOS-2 split-luciferase Mdm2/MdmX complementation, luminescence; inhibition, % at 8 µM; actives 3% (n = 330,000); AID 485346;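 active means inhibition of at least 50% at 8 µM in the primary screen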
Target sequence (O15151 whole entry, looked up): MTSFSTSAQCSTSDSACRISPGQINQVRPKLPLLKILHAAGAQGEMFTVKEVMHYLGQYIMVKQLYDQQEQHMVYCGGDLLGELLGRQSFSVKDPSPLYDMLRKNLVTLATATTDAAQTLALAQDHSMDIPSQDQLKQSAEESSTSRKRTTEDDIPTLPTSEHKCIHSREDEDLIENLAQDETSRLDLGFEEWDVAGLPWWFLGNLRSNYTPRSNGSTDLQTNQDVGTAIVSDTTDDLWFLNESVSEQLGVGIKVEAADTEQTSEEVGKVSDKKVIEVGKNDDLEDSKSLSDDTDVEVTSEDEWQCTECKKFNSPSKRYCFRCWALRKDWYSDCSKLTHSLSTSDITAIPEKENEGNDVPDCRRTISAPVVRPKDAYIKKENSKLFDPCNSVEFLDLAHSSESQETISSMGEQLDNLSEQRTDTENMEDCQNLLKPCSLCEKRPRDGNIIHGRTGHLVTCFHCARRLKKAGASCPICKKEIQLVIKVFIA
Target sequence (Q00987 whole entry, looked up): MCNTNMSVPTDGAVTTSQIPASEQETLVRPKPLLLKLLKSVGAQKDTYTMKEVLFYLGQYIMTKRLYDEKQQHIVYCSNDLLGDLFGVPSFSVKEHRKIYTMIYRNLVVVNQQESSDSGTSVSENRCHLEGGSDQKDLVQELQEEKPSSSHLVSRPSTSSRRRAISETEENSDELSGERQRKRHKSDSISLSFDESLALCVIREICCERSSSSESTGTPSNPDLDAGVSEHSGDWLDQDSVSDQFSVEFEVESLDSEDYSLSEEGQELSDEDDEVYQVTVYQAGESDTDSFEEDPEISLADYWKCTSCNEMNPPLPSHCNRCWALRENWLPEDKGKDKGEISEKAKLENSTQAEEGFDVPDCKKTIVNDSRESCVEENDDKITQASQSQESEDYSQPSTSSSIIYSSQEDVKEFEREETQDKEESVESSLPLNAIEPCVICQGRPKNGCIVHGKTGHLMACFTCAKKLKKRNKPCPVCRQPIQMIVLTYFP
Jurkat NFkB inh: inhibitors of the PMA/ionomycin-induced NF-kB reporter in Jurkat cells; PMA/ionomycin-induced NF-kB luciferase reporter, luminescence; inhibition, % at 4 µM; actives 0.53% (n = 330,000); in the data active means inhibition above about 50%
CSC inhib: cancer stem cell inhibition. cancer stem cell-like cells viability, luminescence. inhibition, % at 7.5 µM. actives 1.1% (n = 300,000); in the data active means inhibition above about 75%; tested in HMLE shEcad cells
Gli-Sufu antag: Gli-Sufu pathway antagonism; inhibition, % at 5 µM; AID 588413; Sufu-KO-LIGHT fibroblasts, Gli luciferase reporter luminescence; actives 0.74% (n = 340,000);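 active means inhibition above about 55%, limit read from the data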
697 NFkB inh: inhibitors of the PMA/ionomycin-induced NF-kB reporter in 697 B cells. 697 B-cell NF-kB luciferase reporter, 16 h. inhibition, % at 4 µM. actives 0.33% (n = 330,000). AID 435022; in the data active means inhibition above about 35%
Beta cell apopt: blocks beta cell apoptosis. INS-1E cytokine-induced death, ATP luminescence, 48 h; percent of positive-control rescue, neutral wells zero. protection from apoptosis, % (test concentration not listed). actives 0.8% (n = 300,000). AID 435005;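 active means Every replicate reaches about 75%, or at least half do and their mean reaches it too, limit read from the data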;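 further: higher means more ATP so stronger rescue from cytokine killing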
Gli-Sufu confirm: confirmation of Gli-SUFU pathway antagonists; Sufu-KO-LIGHT cells, Gli luciferase reporter, luminescence; actives 40% (n = 2,500); inhibition, % at 5 µM; shares compounds with Gli-Sufu antag;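 active means mean inhibition at 5 µM reaching about 45%, limit read from the data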
Gli cytotox: cytotoxic in Gli-SUFU antagonist counter-screen | Sufu-KO-LIGHT cells cytotoxicity, ATP luminescence | cytotoxicity, % at 5 µM | shares compounds with Gli-Sufu antag | AID 651994 | actives 32% (n = 2,500);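 active means mean cytotoxicity at 5 µM above about 25%, limit read from the data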;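 further: cells exposed to compound overnight for roughly 16 to 18 hours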
Wnt3a cs: counter-screen for Gli-SUFU antagonists: Wnt3a reporter inhibition | shares compounds with Gli-Sufu antag | Wnt-LIGHT cells, Wnt3a-driven luciferase reporter, luminescence | inhibition, % at 6.25 µM | actives 20% (n = 2,500);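 active means mean inhibition above about 25%, limit read from the data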
A number is an active result. An excerpt weighted towards active compounds, which were near 4.5% of everything screened.

How did C#CCNc1ccncc1S(=O)(=O)NC(=O)NC(C)C do in these assays?
Mdm2 MdmX PPI: inactive; Jurkat NFkB inh: inactive; CSC inhib: inactive; Gli-Sufu antag: 57; 697 NFkB inh: inactive; Beta cell apopt: inactive; Gli-Sufu confirm: inactive; Gli cytotox: inactive; Wnt3a cs: inactive

Results for CNP1(NC)=NC(C(F)(F)F)=NC(C(F)(F)F)=N1 ?
Mdm2 MdmX PPI: inactive; Jurkat NFkB inh: inactive; CSC inhib: inactive; Gli-Sufu antag: 56; 697 NFkB inh: inactive; Beta cell apopt: inactive; Gli-Sufu confirm: inactive; Gli cytotox: inactive; Wnt3a cs: inactive

Results for CN(C)CC(C(=O)Cc1ccccc1)c1ccccc1 (stereo not drawn) ?
Gli-Sufu antag: inactive

Results for CC1CCOC(=O)C=CC=CC(=O)OC2CC3OC4C5OC5(C)C(O)CC4(COC(=O)C1O)C2(C)C31CO1 (stereo not drawn) ?
Gli-Sufu antag: 91; Gli-Sufu confirm: 93; Gli cytotox: 77; Wnt3a cs: 103

What do the screens show for `Cc1ccc(C2(O)CN3CCC2CC3)cc1` (stereo not drawn)?
Mdm2 MdmX PPI: inactive; Jurkat NFkB inh: inactive; CSC inhib: inactive; Gli-Sufu antag: inactive; 697 NFkB inh: inactive; Beta cell apopt: inactive

How did Cc1cc(/C=C2\C(=O)NC(=O)N(c3ccc(Cl)cc3)C2=O)c(C)n1-c1sc2c(c1C#N)CCCC2 do in these assays?
Mdm2 MdmX PPI: inactive; Jurkat NFkB inh: inactive; Gli-Sufu antag: inactive; 697 NFkB inh: inactive; Beta cell apopt: inactive; Gli-Sufu confirm: 55; Gli cytotox: 47; Wnt3a cs: inactive

How did C=CCC1(Cc2ccsc2)C(=O)NC(=O)NC1=O do in these assays?
Gli-Sufu antag: inactive

What do the screens show for `O=C(NC(=O)N1CCC2(CC1)OCCO2)c1ccc(Cl)cc1`?
Mdm2 MdmX PPI: inactive; Jurkat NFkB inh: inactive; CSC inhib: inactive; Gli-Sufu antag: 65; 697 NFkB inh: inactive; Beta cell apopt: inactive; Gli-Sufu confirm: inactive; Gli cytotox: inactive; Wnt3a cs: inactive

What do the screens show for `C=C1C(=O)O[C@H]2[C@H]1[C@H](OC(=O)CC(=O)O[C@@H]1C[C@@H](C)[C@@H]3C=CC(=O)[C@@]3(C)[C@H]3OC(=O)C(=C)[C@H]13)C[C@@H](C)[C@H]1C=CC(=O)[C@]12C`?
Mdm2 MdmX PPI: inactive; Jurkat NFkB inh: inactive; CSC inhib: inactive; Gli-Sufu antag: inactive; 697 NFkB inh: inactive; Beta cell apopt: inactive; Gli-Sufu confirm: inactive; Gli cytotox: 35; Wnt3a cs: inactive

Results for CCOC(=O)c1c(-n2c(C)cc(/C=C3\C(=O)NC(=O)N(C)C3=O)c2C)sc2c1CCCC2 ?
Mdm2 MdmX PPI: inactive; Jurkat NFkB inh: inactive; CSC inhib: inactive; Gli-Sufu antag: inactive; 697 NFkB inh: inactive; Beta cell apopt: inactive

What do the screens show for `COC(=O)C1=C(c2cccc(OCc3ccccc3)c2)C[C@@H]2CC[C@H]1N2C(=O)NCCc1ccc(F)cc1`?
Mdm2 MdmX PPI: inactive; Jurkat NFkB inh: inactive; CSC inhib: inactive; Gli-Sufu antag: inactive; 697 NFkB inh: inactive; Beta cell apopt: inactive

Results for COc1cc2c(cc1OC)C13CCN4CC5=CCOC6CC(=O)N2C1C6C5C3C4 (stereo not drawn) (tested in a mixture with another compound) ?
Gli-Sufu antag: inactive

What do the screens show for `O=C(Nc1ccccc1)N1Cc2ccccc2-n2nncc2C1`?
Gli-Sufu antag: inactive

Results for COc1ccc(CC2C(=O)NC(C)C(=O)N(C)C3C(=O)N(C)C(Cc4ccc(O)c(c4)Oc4ccc(cc4)C3O)C(=O)NC(C)C(=O)NC(C)C(=O)N2C)cc1 (stereo not drawn) ?
Gli-Sufu antag: 93; Gli-Sufu confirm: 96; Gli cytotox: 87; Wnt3a cs: 105

Results for O=C1NC(=O)C2C1C1(Cl)C(Cl)=C(Cl)C2(Cl)C1(Cl)Cl (stereo not drawn) ?
Gli-Sufu antag: inactive

How did CN1C(=O)C(=Cc2ccccc2OCc2ccc(Cl)cc2)C(=O)N(C)C1=O do in these assays?
Mdm2 MdmX PPI: inactive; Jurkat NFkB inh: inactive; CSC inhib: inactive; Gli-Sufu antag: inactive; 697 NFkB inh: inactive; Beta cell apopt: inactive

Results for C=C(C=O)CC1CC(O)[C@]2(C)OC3C[C@@H]4OC5C[C@]6(C)O[C@]7(C)CCC8OC9C[C@]%10(C)OC(/C(C)=C\CO)C(O)CC%10OC9CC(C)C8OC7CC6O[C@]5(C)C/C=C\C4OC3CC2O1 (stereo partly drawn) ?
Mdm2 MdmX PPI: inactive; Jurkat NFkB inh: inactive; CSC inhib: inactive; Gli-Sufu antag: inactive; 697 NFkB inh: inactive; Beta cell apopt: inactive

How did Nc1ccc(C2(c3ccc(N)cc3)CN3CCC2CC3)cc1 do in these assays?
Mdm2 MdmX PPI: inactive; Jurkat NFkB inh: inactive; CSC inhib: inactive; Gli-Sufu antag: 71; 697 NFkB inh: inactive; Beta cell apopt: inactive; Gli-Sufu confirm: inactive; Gli cytotox: inactive; Wnt3a cs: inactive

Results for CN1/C(=C\C=Nc2ccccc2)C(C)(C)c2ccccc21 ?
Mdm2 MdmX PPI: inactive; Jurkat NFkB inh: inactive; CSC inhib: inactive; Gli-Sufu antag: 59; 697 NFkB inh: inactive; Gli-Sufu confirm: 59; Gli cytotox: 27; Wnt3a cs: inactive

Results for COC(=O)C1=C(c2ccc(F)cc2F)C[C@@H]2CC[C@H]1N2C(=O)NCc1ccco1 ?
Mdm2 MdmX PPI: inactive; Jurkat NFkB inh: inactive; CSC inhib: inactive; Gli-Sufu antag: inactive; 697 NFkB inh: inactive; Beta cell apopt: inactive

How did N#Cc1cn(C2OC(CO)C(O)C2O)c2ncnc(N)c12 (stereo not drawn) do in these assays?
Gli-Sufu antag: 81; Gli-Sufu confirm: 98; Gli cytotox: 97; Wnt3a cs: inactive

Results for O=C(NC1CCCCC1)N1Cc2ccccc2-n2nncc2C1 ?
Gli-Sufu antag: inactive

Results for O=C(CF)NC(NC(=S)Nc1ccccc1O)C(Cl)(Cl)Cl (stereo not drawn) ?
Mdm2 MdmX PPI: inactive; Jurkat NFkB inh: inactive; CSC inhib: inactive; Gli-Sufu antag: 87; 697 NFkB inh: inactive; Beta cell apopt: inactive; Gli-Sufu confirm: inactive; Gli cytotox: inactive; Wnt3a cs: inactive

Results for COc1ccccc1N1CCN(Cc2ccc(Br)s2)CC1 ?
Mdm2 MdmX PPI: inactive; Jurkat NFkB inh: inactive; CSC inhib: inactive; Gli-Sufu antag: 58; 697 NFkB inh: inactive; Beta cell apopt: inactive; Gli-Sufu confirm: inactive; Gli cytotox: inactive; Wnt3a cs: inactive

Assay outcomes as filed in PubChem.
